Data reported in PubChem BioAssay AID720517 (National Center for Advancing Translational Sciences (NCATS), 2013).
Records with an inconclusive call do not appear. Values without a mark were called inactive. Calls follow the shape of the dose curve; as a rule, active = well fitted activation curve with a large enough effect; inconclusive = small, poorly fitted or top-dose-only effect; inactive = flat fitted curve, though single readings scatter.

Assay: qHTS for Inhibitors of Cell Surface uPA Generation: FP59 Counterscreen for Cherry-picked Compounds; also: 0% is about no effect
Details: FP59 anthrax toxin cytotoxicity counterscreen, cells; series mostly up to 115 µM; activity (protection from FP59): at the top concentration

SMILES | activity (protection from FP59) [%]
O=C1CC(/C=C/c2ccc(Cl)cc2)=Nc2ccccc2N1 | 13
O=C(C1CCN(c2nnc(N3CCCC3=O)s2)CC1)N1CCN(c2cccc(C(F)(F)F)c2)CC1 | -1.53
COc1ccc(N2CCN(C3CCN(S(=O)(=O)c4ccc(F)cc4)CC3)CC2)cc1 | -1.36
C=CCn1c(SCc2ccc(C(=O)NCCO)cc2)nc2ccccc2c1=O | -1.12
CCN(c1ccccc1)S(=O)(=O)c1ccc(NC(=O)c2ccco2)cc1 | 0.139
Cc1cc(C)n(C(=O)c2cccc([N+](=O)[O-])c2)n1 | -1.19
COC(=O)[C@@]1(Cc2ccc(F)cc2)[C@H]2c3cc(C(=O)N(C)C)n(Cc4c(CO)[nH]cc(C)c4=O)c3C[C@H]2CN1C(=O)c1ccccc1 | -1.32
Cc1cnc(CNC(=O)CC2C(=O)NCCN2Cc2ccccc2C(F)(F)F)cn1 (stereo not drawn) | -1.1
O=C(CCCOc1ccc(Cl)cc1Cl)NCc1ccncc1 | -1.41
O=C(CSc1ccc(Cl)cc1)N1CCCC1 | -1.54
CCc1ccc(NCc2nc(-c3ccccc3)no2)cc1 | 0.485
Nc1ccc(S(=O)(=O)c2ccccc2)nc1 | -1.36
CCOc1ccc(C(=O)NCCO)cc1 | -1.17
C=CCOC(=O)C1=C(C)NC(C)=C(C(=O)OCC=C)C1c1cn(-c2ccccc2)nc1-c1ccco1 | -1.15
Cc1cc(=O)n2nc(N3CCCC(C(=O)NCc4ccc(Cl)cc4)C3)sc2n1 (stereo not drawn) | -1.4
C#CCN1C=C(C(=O)OCC)C(C)NS1(=O)=O (stereo not drawn) | -1.31
CCC1=NN(C(=O)C(=O)Nc2ccc(OC)cc2)C(O)(C(F)(F)F)C1 (stereo not drawn) | -1.44
COc1ccccc1C(=O)Nc1cccc(C(=O)c2ccccc2)c1 | -0.645
